Hit rate of the full screen: of about 5,500 compounds, about 2,000 (36%) were called active. Not shown: some 18% with an inconclusive outcome. Cut-off read from the data, not from the text of the source: active = normalized growth mostly below about 0.91 (no sharp cut-off); inconclusive = no clear call, values can overlap the other calls; inactive = mostly above about 0.92. Some of the results follow.
Assay: chemical genetic growth profiling, strain panel (AID 1159580);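 note: tested at 20 µM; growth read once vehicle control cultures reached saturation at 30 °C; 1 = growth at the plate median or of vehicle wells; lower values mean less growth of the strain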
Details: S. cerevisiae deletion strains, growth OD

Measured: normalized growth

CSc1ccc(/C=C(\C)[N+](=O)[O-])cc1
active: locus YAR019C, strain CDC15, hits give low values 0.0932 | locus YBL105C, strain PKC1, hits give low values 0.0831 | locus YBR135W, strain CKS1, hits give low values 0.0817 | locus YBR136W, strain MEC1, hits give low values 0.0817 | locus YBR160W, strain CDC28, hits give low values 0.0827 | locus YDL017W, strain CDC7, hits give low values 0.0813 | locus YDL028C, strain MPS1, hits give low values 0.0841 | locus YDL101C, strain DUN1, hits give low values 0.1 | locus YDL108W, strain KIN28, hits give low values 0.0841 | locus YDL214C, strain PRR2, hits give low values 0.0925 | locus YDR052C, strain DBF4, hits give low values 0.103 | locus YDR054C, strain cdc34, hits give low values 0.0952 | locus YDR226W, strain ADK1, hits give low values 0.09 | locus YDR477W, strain SNF1, hits give low values 0.104 | locus YER123W, strain YCK3, hits give low values 0.0983 | locus YER133W, strain GLC7, hits give low values 0.0958 | locus YFL009W, strain cdc4, hits give low values 0.0931 | locus YFL029C, strain CAK1, hits give low values 0.0921 | locus YFR003C, strain YPI1, hits give low values 0.0893 | locus YFR019W, strain FAB1, hits give low values 0.092 | locus YFR028C, strain CDC14, hits give low values 0.0831 | locus YGR040W, strain KSS1, hits give low values 0.103 | locus YGR052W, strain FMP48, hits give low values 0.138 | locus YGR092W, strain DBF2, hits give low values 0.105 | locus YHR030C, strain SLT2, hits give low values 0.132 | locus YHR079C, strain IRE1, hits give low values 0.122 | locus YHR082C, strain KSP1, hits give low values 0.141 | locus YHR205W, strain SCH9, hits give low values 0.00725 | locus YIL147C, strain SLN1, hits give low values 0.0876 | locus YJL095W, strain BCK1, hits give low values 0.142 | locus YJL157C, strain FAR1, hits give low values 0.084 | locus YJR016C, strain ILV3, hits give low values 0.0861 | locus YJR066W, strain TOR1 (second series), hits give low values 0.0953 | locus YJR066W, strain TOR1, hits give low values 0.158 | locus YKL048C, strain ELM1, hits give low values 0.106 | locus YKL067W, strain YNK1, hits give low values 0.0912 | locus YKL101W, strain HSL1, hits give low values 0.103 | locus YKL193C, strain SDS22, hits give low values 0.0867 | locus YKL203C, strain TOR2, hits give low values 0.115 | locus YLR113W, strain HOG1, hits give low values 0.176 | locus YLR133W, strain CKI1, hits give low values 0.0883 | locus YLR403W, strain SFP1, hits give low values -0.00294 | locus YML070W, strain DAK1, hits give low values 0.0932 | locus YMR001C, strain CDC5, hits give low values 0.0857 | locus YMR205C, strain PFK2 (second series), hits give low values 0.0912 | locus YMR277W, strain FCP1, hits give low values 0.0923 | locus YNL006W, strain LST8, hits give low values 0.088 | locus YNL020C, strain ARK1, hits give low values 0.0937 | locus YNL161W, strain CBK1, hits give low values 0.0836 | locus YNL183C, strain NPR1, hits give low values 0.129 | locus YNL207W, strain RIO2, hits give low values 0.0937 | locus YNL222W, strain SSU72, hits give low values 0.0888 | locus YNL307C, strain MCK1 (second series), hits give low values 0.103 | locus YOL078W, strain AVO1, hits give low values 0.0847 | locus YOL136C, strain PFK27, hits give low values 0.0905 | locus YOR061W, strain CKA2, hits give low values 0.0875 | locus YOR119C, strain RIO1, hits give low values 0.109 | locus YOR231W, strain MKK1, hits give low values 0.137 | locus YOR329C, strain SCD5, hits give low values 0.0819 | locus YPL031C, strain PHO85, hits give low values 0.11 | locus YPL153C, strain RAD53, hits give low values 0.112 | locus YPL204W, strain HRR25, hits give low values 0.0976 | locus YPL209C, strain IPL1, hits give low values 0.0829 | locus YPL256C, strain CLN2, hits give low values 0.156 | locus YPR025C, strain CCL1, hits give low values 0.0822 | locus YPR106W, strain ISR1, hits give low values 0.0856 | locus YPR111W, strain DBF20, hits give low values 0.188 | strain NNK1, hits give low values 0.0909 | strain TSCII, hits give low values 0.0882
